A selection: hits, their analogues and other compounds. The true share with any hit is near 14%.
USP30 block – inhibitors of human USP30 deubiquitinase | purified USP30, Ub-rhodamine cleavage fluorescence | inhibition, % at 25 µM | hit rate 5.3% among 47,000 | AID 1645860, 2021
USP28 inh – inhibitors of human USP28 deubiquitinase | Ubiquitin carboxyl-terminal hydrolase 28 (Homo sapiens), Q96RU2 | purified USP28, Ub-rhodamine cleavage fluorescence, 30 min | inhibition, % at 25 µM | hit rate 3% among 47,000 | AID 1645857, 2021
USP17 inh – inhibitors of human USP17 deubiquitinase; Ubiquitin carboxyl-terminal hydrolase 17-like protein 5 (Homo sapiens), A8MUK1; hit rate 6.5% among 47,000; inhibition, % at 50 µM; purified USP17, Ub-rhodamine cleavage fluorescence, 3 h
USP10 inh – inhibitors of human USP10 deubiquitinase; Ubiquitin carboxyl-terminal hydrolase 10 (Homo sapiens), Q14694; purified USP10, Ub-rhodamine fluorescence, 60 min; inhibition, % at 20 µM; hit rate 1.1% among 47,000; AID 1645856, 2021
USP8 block – inhibitors of human USP8 deubiquitinase. inhibition, % at 20 µM. purified USP8, Ub-rhodamine cleavage fluorescence, 30 min. AID 1645853, 2021. Ubiquitin carboxyl-terminal hydrolase 8 (Homo sapiens), P40818. hit rate 4.2% among 47,000
A number is an active result. No stated cut-off is given here; in the data, active means inhibition above about 30%; inactive means the rest.

Results for O=C(Nc1cc(-c2ccccn2)no1)c1cccc(F)c1 ?
USP30 block: inactive; USP28 inh: inactive; USP17 inh: inactive; USP10 inh: inactive; USP8 block: inactive

How did Cc1cc2nc(C(C)NC(=O)c3cc(C4CC4)nn3C)cc(=O)n2[nH]1 (centres undefined) do in these assays?
USP30 block: 36; USP28 inh: inactive; USP17 inh: inactive; USP10 inh: inactive; USP8 block: inactive

What do the screens show for `N#Cc1ccc(NC(=O)COc2ccc3oc4ccccc4c3c2)cc1`?
USP30 block: inactive; USP28 inh: inactive; USP17 inh: 45; USP10 inh: inactive; USP8 block: inactive

What do the screens show for `CC(C)n1ncc2c(C(=O)NCCc3cccc(Cl)c3)cc(C3CC3)nc21`?
USP30 block: inactive; USP28 inh: 37; USP10 inh: inactive; USP8 block: inactive

Results for COC(=O)c1cc(OC)c(OC)cc1NS(C)(=O)=O ?
USP30 block: inactive; USP28 inh: inactive; USP17 inh: inactive; USP10 inh: inactive; USP8 block: inactive

How did O=C(CN1c2ccc(F)cc2-c2ccccc2S1(=O)=O)Nc1ccc2c(c1)OCCO2 do in these assays?
USP30 block: inactive; USP28 inh: inactive; USP17 inh: inactive; USP10 inh: inactive; USP8 block: inactive

Results for CCCCNC(=O)CSc1nnc(-c2cc3ccccc3n2C)o1 ?
USP30 block: 72; USP28 inh: inactive; USP17 inh: 56; USP10 inh: inactive; USP8 block: inactive

How did CCn1c(Cn2cccn2)nc2cc(NC(=O)c3ccccc3C)ccc21 do in these assays?
USP30 block: inactive; USP28 inh: 46; USP17 inh: inactive; USP10 inh: inactive; USP8 block: inactive

Results for O=c1cc(CN2CCc3ccccc3C2)nc(-c2ccccc2)[nH]1 ?
USP30 block: inactive; USP28 inh: inactive; USP17 inh: inactive; USP10 inh: inactive; USP8 block: inactive

What do the screens show for `COc1cc2oc(=O)c(CC(=O)N3CCN(c4ccccc4F)CC3)c(C)c2cc1OC`?
USP30 block: inactive; USP28 inh: inactive; USP17 inh: inactive; USP10 inh: inactive; USP8 block: inactive

How did Cc1ccc(S(=O)(=O)Nc2ccc(O)c(S(=O)(=O)c3ccc(C)cc3)c2)cc1 do in these assays?
USP30 block: inactive; USP28 inh: inactive; USP17 inh: inactive; USP10 inh: inactive; USP8 block: 33

How did COc1cccc(CN2C[C@@]34CN(C(=O)c5cnc(C)cn5)C[C@@H](C[C@@H]3S2(=O)=O)O4)c1 do in these assays?
USP30 block: inactive; USP28 inh: inactive; USP17 inh: inactive; USP10 inh: inactive; USP8 block: inactive

How did O=C(c1ccco1)[C@H]1C(c2ccc(F)cc2)=NO[C@]12C(=O)Nc1ccccc12 do in these assays?
USP30 block: inactive; USP28 inh: inactive; USP17 inh: inactive; USP10 inh: inactive; USP8 block: inactive

How did COc1cc(OC)cc(-c2noc(Cn3c(=O)[nH]c4cc5c(cc4c3=O)OCO5)n2)c1 do in these assays?
USP30 block: inactive; USP28 inh: inactive; USP10 inh: inactive; USP8 block: 82.2

How did COc1ccccc1-c1nc2c3c(C)c(C)n(-c4ccc(Br)cn4)c3ncn2n1 do in these assays?
USP30 block: inactive; USP28 inh: inactive; USP17 inh: 51; USP10 inh: inactive; USP8 block: inactive

How did Cc1cc(S(=O)(=O)[C@H]2CS(=O)(=O)C[C@@H]2NCCC(C)C)ccc1F do in these assays?
USP30 block: inactive; USP28 inh: inactive; USP17 inh: inactive; USP10 inh: inactive; USP8 block: inactive

What do the screens show for `CN1[C@@H](CCC(=O)Nc2ccccc2)CNC(=O)[C@@H]2[C@H]1CCN2Cc1nc2ccccc2n1C`?
USP30 block: inactive; USP28 inh: inactive; USP17 inh: inactive; USP10 inh: inactive; USP8 block: inactive

Results for CN1CCC(N(C)S(=O)(=O)c2ccc(NC(=O)c3cccc(OCc4ccccc4)c3)cc2)CC1 ?
USP30 block: inactive; USP28 inh: 52; USP17 inh: inactive; USP10 inh: inactive; USP8 block: inactive

How did NC(=O)c1nc(-c2ccccn2)nc2c1[nH]c(=O)n2-c1ccc2c(c1)OCO2 do in these assays?
USP30 block: 43; USP28 inh: inactive; USP17 inh: 43; USP10 inh: inactive; USP8 block: inactive

What do the screens show for `COc1ccc(-c2noc(C3CCCN3C(=O)Nc3ccc(C)cc3C)n2)cc1` (centres undefined)?
USP30 block: 33; USP28 inh: inactive; USP17 inh: inactive; USP10 inh: inactive; USP8 block: inactive
